Test results published in PubChem BioAssay (NCI).
The panel holds about 83,000 compounds, 20% with a hit somewhere; the sample as a whole holds those more often.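 Cell lines were cultured in 96-well plates, exposed to a single compound concentration, and assessed for percent growth 48 hours later.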 The source made the active and inactive calls. How the source made its calls: active means growth percent below 10; inactive means the rest.

Each compound was assayed on HCT-116 colon (assay: NCI-60 one-dose screen, 48 h (100 = growth as untreated, 0 = no growth, -100 = all killed)). Conditions: 10 µM unless noted.
In the case of `Cc1cn(-c2cc(NC(=O)c3cncc(C#Cc4cnc(N)c5ncccc45)c3)cc(C(F)(F)F)c2)cn1`, the growth is reported as 35.6% (inactive). `O=C(Cn1cc(CSc2nc3ccccc3o2)nn1)Nc1ccc(F)cc1F` was tested, and the growth was 109% (inactive). For `Cc1c2cnccc2c(C)c2c1c1cc(C#N)ccc1n2C`, the growth was -22.9% (active). With `CNC(=O)c1ccccc1Oc1nc(Nc2cc(OC)c(OC)c(OC)c2)ncc1Br` the growth was 46.5% (inactive).

The compounds below were run on HCC-2998 colon in the same assay as above. Conditions: 10 µM unless noted.
With `COCCOc1cc2ncnc(N3CCN(c4ncc(S(=O)(=O)N5CCCCC5)cn4)CC3)c2cc1OCCOC` the growth was 99.3% (inactive). With `COC(=O)[C@]1(C)CCC[C@]2(C)[C@H]3C[C@H]4C(C(C)C)=C[C@]3(CC[C@H]21)[C@@H]1C(=O)CC[C@H](OCCC#N)[C@@H]14` the growth was 96.4% (inactive). For `O=C(O)CCN1C(=O)/C(=C/C(Cl)=C/c2ccccc2)SC1=S`, the growth was 4.75% (active). In the case of `O=C(/C=C/c1cccc(Cl)c1)c1ccc(Nc2nc(Nc3ccc(F)cc3)nc(Nc3ccc(Cl)cc3)n2)cc1`, the growth is reported as 98.2% (inactive). With `CC(C)(Sc1cc(C(C)(C)C)c(O)c(C(C)(C)C)c1)Sc1cc(C(C)(C)C)c(OC(=O)CCCC(=O)O)c(C(C)(C)C)c1` the growth was 50.4% (inactive). With `Fc1cc2c(cc1Cl)N(c1ncnc3ccc(-c4ccc5n[nH]nc5c4)cc13)CC2` the growth was 92.1% (inactive). In the case of `CCSC(SCC)c1ccc(Cl)cc1`, the growth is reported as 92.3% (inactive). In the case of `O=C(Nc1nc2ccc(C(=O)N3CCN(/C=C/c4ccccc4)CC3)cc2s1)c1ccc(NCCc2ccccc2)c([N+](=O)[O-])c1`, the growth is reported as 76.9% (inactive). In the case of `O=S(=O)(Nc1cc(F)cc(Cl)c1)c1ccc(-c2cnc(C3CC3)o2)cc1`, the growth is reported as 54.9% (inactive). `COC(=O)c1c(C)nc(C)c2c1C(=O)C(Br)=C(NCc1ccccc1)C2=O` was tested, and the growth was 21.8% (inactive). With `COc1cc2c(c(OC)c1OC)CCC(c1cccc(C(=O)Nc3ccc(C#N)cc3)c1)O2` (centres undefined) the growth was 73.1% (inactive). In the case of `O=C1c2ccccc2-c2c1c1c(=O)[nH]c3ccccc3c1n2Cc1ccccc1`, the growth is reported as 55.4% (inactive). With `O=C1c2c(c3c4ccccc4[nH]c3c3ccc4ccccc4c23)C(=O)N1CCN1CCNCC1` the growth was 73.7% (inactive). With `CC(C)=CCCC(C)c1ccc(C)c2c1OCN(CCCCCO)C2` (centres undefined) the growth was 73.5% (inactive). In the case of `COc1ccc(/C=N/NC(=O)c2ccc(-n3cc(-c4ccccc4)nn3)cc2)cc1OC`, the growth is reported as 113% (inactive). With `CCN(CC)S(=O)(=O)c1ccc(S(=O)(=O)N2CCC[C@@H](C(=O)N3CCN(c4nc(C(C)C)no4)CC3)C2)cc1` the growth was 78.7% (inactive). In the case of `Cc1cc(N2CCN(CC(=O)Nc3ccc4c(ccn4C)c3)CC2)nc(N2CCCCCC2)n1`, the growth is reported as 127% (inactive). In the case of `COc1ccc(Nc2ncc(Br)c(NCCCNC(=O)c3cccs3)n2)cc1`, the growth is reported as 80.6% (inactive). With `NC(=O)C(=O)c1ccccc1NC=O` the growth was 107% (inactive). For `N#Cc1ccc2c(c1)C(=O)c1c-2n(CCCN)c(=O)c2cc([N+](=O)[O-])ccc12`, the growth was -100% (active). `c1ccc(Cn2cc3c(c2)-c2oncc2CC3)cc1` was tested, and the growth was 4.68% (active). `O=C(CSC(=S)n1cnnc1)NC(=O)c1ccccc1` was tested, and the growth was 104% (inactive). `O=C1/C(=C\c2ccc3nccnc3c2)SC(=S)N1CCc1ccc(O)cc1` was tested, and the growth was 117% (inactive). `COc1c(B(O)O)cccc1-c1nc2c(F)cc3[nH]ncc3c2c2c1CCCC2` was tested, and the growth was 1.17% (active). For `COc1c(B(O)O)cccc1-c1cc(C)c2c(ccc3[nH]ncc32)n1`, the growth was 105% (inactive). With `CSc1nnc(-c2cc3c([nH]c4ccccc43)c(-c3cccc(O)c3)n2)n1-c1ccccc1` the growth was 67.3% (inactive). In the case of `C=C1C(=O)O[C@H]2[C@H]1CC/C(Cn1cc(-c3ccccc3)nn1)=C\CC[C@@]1(C)O[C@@H]21`, the growth is reported as 5.21% (active). In the case of `C=C(CBr)[C@@H]1CC[C@]2(C(=O)O)CC[C@]3(C)[C@H](CC[C@@H]4[C@@]5(C)CCC(=O)C(C)(C)[C@@H]5CC[C@]43C)[C@@H]12`, the growth is reported as 95.7% (inactive). `CCNCCNc1cc(C2CCCCC2)c(C#N)c2nc3ccccc3n12` was tested, and the growth was 13.6% (inactive). For `COc1cc2c(c(OC)c1OC)CCC(c1cccc(C(=O)Nc3cccc(Cl)c3)c1)O2` (centres undefined), the growth was 91% (inactive). With `CCCCCCCC[C@@H]1N[C@@H](C(=O)OC)Cc2c1[nH]c1ccccc21` the growth was 107% (inactive). `CC(=O)Oc1ccc(/C(=C(\C)c2ccc(Cl)cc2)c2ccc(OCCN3CCCCC3)cc2)cc1` was tested, and the growth was -4.12% (active). In the case of `COc1ccc2cc1Oc1ccc(cc1)C[C@H]1c3c(cc4c(c3Oc3cc5c(cc3OC)CCN(C)[C@@H]5C2)OCO4)CCN1C`, the growth is reported as 59.9% (inactive). `CC(=O)c1c(C)nc2ccccc2c1/C=C/c1ccc(F)cc1` was tested, and the growth was 99% (inactive). In the case of `CN(/C(N)=N/N=C/c1c2ccccc2cc2ccccc12)C1CCCCC1`, the growth is reported as -69.9% (active). For `CCOC(=O)n1ccn(C)c1=S`, the growth was 106% (inactive). In the case of `Cc1cn(-c2cc(NC(=O)c3cncc(C#Cc4cnc(N)c5ncccc45)c3)cc(C(F)(F)F)c2)cn1`, the growth is reported as 79.8% (inactive). With `O=C(Cn1cc(CSc2nc3ccccc3o2)nn1)Nc1ccc(F)cc1F` the growth was 111% (inactive). With `Cc1c2cnccc2c(C)c2c1c1cc(C#N)ccc1n2C` the growth was -68.7% (active). `CNC(=O)c1ccccc1Oc1nc(Nc2cc(OC)c(OC)c(OC)c2)ncc1Br` was tested, and the growth was 51.6% (inactive).
